# In PubChem BioAssay AID1240 (Sanford-Burnham Center for Chemical Genomics, 2008):
# Among all 50,000 compounds or so, about 800 (1.6%) showed an effect of 50% or more. Only a selection was taken, and strong results are over-represented in it overall.
# Molecular target: Bcl-2-like protein 10 (Homo sapiens) (UniProt Q9HD36)
# Test: TR3 peptide-Bcl-B binding displacers, biochemical primary FP assay, phenotype converters (AID 1240);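 note: 0% = Bcl-B with tracer peptide and DMSO and 100% = tracer peptide lacking Bcl-B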
# Conditions: GST-Bcl-B / FITC-TR3 peptide fluorescence polarization; stronger effect = higher value; compound at 3.75 mg/L
# Bcl-2-like protein 10 (Homo sapiens), sequence (Q9HD36 whole entry, looked up): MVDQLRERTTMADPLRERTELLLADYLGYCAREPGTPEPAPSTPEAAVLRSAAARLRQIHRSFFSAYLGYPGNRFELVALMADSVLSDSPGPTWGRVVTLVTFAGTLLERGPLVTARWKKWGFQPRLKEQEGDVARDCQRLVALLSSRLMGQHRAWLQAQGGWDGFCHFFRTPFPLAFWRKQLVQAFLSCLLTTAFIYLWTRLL
row,Structure (SMILES),displacement
1,c1ccc2nc(NCc3ccncc3)ccc2c1,-8.8%
2,Cn1c(/C=C/c2c[nH]c3ccccc23)nc2ccccc2c1=O,108%
3,Cc1ccc(-c2[nH]n3c(=O)c4c(nc3c2C)CCC4)cc1,60.8%
4,O=C(/C=C\Nc1ccc2c(c1)OCO2)c1ccc(F)cc1,-2.4%
5,O=C1NC(=O)/C(=C\c2ccc(Oc3ccc(C(F)(F)F)cc3[N+](=O)[O-])c(Cl)c2)S1,5.5%
6,Cc1c(Nc2nc3nonc3nc2Nc2cccc(Cl)c2)c(=O)n(-c2ccccc2)n1C,10%
7,O=c1c2c(nc3cc(-c4ccco4)[nH]n13)CCS2,78.9%
8,Cc1cccc(C(C)C)c1NC(=O)COc1ccc(Cl)cc1Cl,13.3%
9,COc1ccc(C=C2C(=O)N(C)C(=O)N(C)C2=O)cc1OC,0.6%
10,COc1ccc(/C(O)=C/c2nc3ccccc3oc2=O)cc1,-1.7%
11,COc1cc(/C=C2/SC(=S)NC2=O)ccc1OCc1ccc(I)cc1,-8.4%
12,CC(=O)SCCC(=O)N1CCn2c3c(c4cc(C)ccc42)CCCC31 (stereo not drawn),14.3%
13,CC(C)NC(=O)C1CC1(c1ccccc1)c1ccccc1 (stereo not drawn),4.7%
14,O=C1NC(=Nc2cccnc2)S/C1=C\c1ccc(F)cc1,3.5%
15,CCC1=NN2C(=N)/C(=C/c3ccc(OC)c(OC)c3)C(=O)N=C2S1,-1.4%
16,O=C(CCN1C(=O)/C(=C\c2cccs2)SC1=S)Nc1ccccc1C(=O)O,19.8%
17,O=C(c1ccc(Br)cc1)N1CCN(c2nc3ccc([N+](=O)[O-])cc3s2)CC1,3.2%
18,COc1ccc(C2=C/C(=C/c3ccc(OC)c(Br)c3)C(=O)O2)cc1,11%
19,Cc1ccccc1OCC(=O)N1CCCc2ccccc21,-4.9%
20,CCOc1cccc(C(=O)Nc2cc(-c3nc4cc(C)cc(C)c4o3)ccc2C)c1,9.5%
21,O=C(Cc1ccc(Cl)cc1)NNC(=O)C1CCCO1 (stereo not drawn),2.5%
22,Cc1cc([N+](=O)[O-])ccc1-c1ccc(C(=O)Nc2ccc(Cl)cn2)o1,50.1%

row,Structure (SMILES),displacement
1,Cc1cc(OCC(=O)Nc2ccc(Nc3ccccc3)cc2)ccc1Br,1.1%
2,O=c1oc2ccccc2cc1-c1nc(-c2ccc(Cl)c(Cl)c2)cs1,61.2%
3,CCOC(=O)C(CCOCCOc1c(C)cc(Cl)cc1C)C(=O)OCC,-9.7%
4,COc1ccccc1N=Cc1c(O)c(C(=O)Nc2ccccc2)cc2ccccc12,105%
5,CCOC(=O)C1=C(C)N=c2s/c(=C\c3ccco3)c(=O)n2C1c1cccc(OC)c1 (stereo not drawn),-25.3%
6,COc1ccc(/C=C2N=C(/C=C/c3ccccc3)OC/2=O)cc1,88.6%
7,Cc1ccc([N+](=O)[O-])cc1-c1ccc(/C=C2/C(=O)NC(=O)N(C)C2=O)o1,-8%
8,Cn1c(O)c(N=NC(=O)c2ccccc2NC(=O)c2ccccc2)c2ccccc21,-4%
9,CCOc1ccccc1C(=O)NCCc1nc2ccccc2[nH]1,4.7%
10,Cc1cc(N(C)/N=C/c2ccccc2Cl)nc(-c2ccccc2O)n1,5.1%
11,O=C1NC(=O)N(c2ccc(Cl)cc2)C(=O)/C1=C\c1ccc(-c2ccc([N+](=O)[O-])cc2)o1,105%
12,O=C(O)C(Cc1ccccc1)n1c(O)c(/C=C2\C=Nc3ccccc32)sc1=S (stereo not drawn),-2.3%
13,COc1ccc(C2C(C(=O)OC(C)C)=C(C)N=c3s/c(=C/c4c[nH]c5ccccc45)c(=O)n32)cc1 (stereo not drawn),99.1%
14,Cc1ccc(/C=C(/C#N)C(=O)Nc2cccc(Br)c2)o1,-37.3%
15,O=C(CN1C(=O)/C(=C/c2ccccc2)SC1=S)Nc1cccc(Br)c1,11.9%
16,COc1ccc(-n2nc3cc(C)c(NC(=O)c4cc(Cl)ccc4OC)cc3n2)cc1,-5.3%
17,COc1cc(C2NC(=O)c3c(sc4c3CCN(C)C4)N2)cc(OC)c1OC (stereo not drawn),3.2%
18,Cc1cc(C)nc(NS(=O)(=O)c2ccc(N/C=C\C(=O)c3cccs3)cc2)n1,78.5%
19,CCN(CC)c1ccc(/C=C2/C(=O)NN(c3cccc(Cl)c3)C2=O)c(O)c1,1.9%
20,CC(=O)Nc1ccc(S(=O)(=O)Nc2cccc(C)c2C)cc1,12.9%
21,Cc1cc(Cl)ccc1NS(=O)(=O)c1cccc([N+](=O)[O-])c1,-1.2%
22,Cc1ccccc1N1C(=O)NC(=O)/C(=C/c2cn(CC(=O)Nc3ccccc3)c3ccccc23)C1=O,53.6%

row,Structure (SMILES),displacement
1,O=C1OC(c2ccccc2F)=N/C1=C\c1ccc2c(c1)OCO2,80%
2,COc1ccc(/C=C2\C(=O)NC(=O)N(c3cccc(Br)c3)C2=O)cc1OC,120%
3,CC(=O)Nc1cccc(NS(=O)(=O)c2ccccc2)c1,9.1%
4,COc1ccc(C(=O)Nc2ccc(S(=O)(=O)NC(C)=O)cc2)cc1,13.1%
5,Cc1ccc(C(=O)Nc2ccc(N3CCOCC3)cc2)cc1C,0.3%
6,CCOC(=O)C1=C(O)/C(=C/c2ccc(N(C)C)cc2)SC1=Nc1ccc(Cl)cc1,170%
7,CCOc1cc([N+](=O)[O-])cc(/C=C2/SC(=S)NC2=O)c1O,14%
8,COc1ccc(Cc2noc(COc3ccc(Cl)cc3)n2)cc1,2.7%
9,CCOC(=O)C1=C(O)/C(=C\c2ccccc2[N+](=O)[O-])N=C1C,15.7%
10,COc1cc(/C=N/Nc2ncc(C)c(=O)[nH]2)cc(OC)c1O,6.6%
11,O=C(Nc1ccc(NC(=O)c2cccc(Br)c2)cc1)c1ccccc1,0%
12,CCC1=NN2C(=N)/C(=C/c3ccc(-c4ccc([N+](=O)[O-])cc4C)o3)C(=O)N=C2S1,14%
13,CC(=O)Nc1cc(-c2nc3ccccc3s2)ccc1Cl,11.6%
14,CCOC(=O)c1c(NC(=S)NC(=O)/C=C/c2ccco2)sc(C)c1C,23.9%
15,COc1cc([N+](=O)[O-])ccc1-c1ccc(/C=C2\C(=O)NC(=O)N(c3ccc(C)c(C)c3)C2=O)o1,75.5%
16,O=Cc1ccc(/C=C2/SC(=S)N(Cc3ccccc3)C2=O)cc1,10.5%
17,Cc1c(OCc2ccc(C(=O)O)cc2)ccc2c3c(c(=O)oc12)CCC3,8.3%
18,Cc1ccc(N=C2NC(=O)/C(=C\c3ccc(C)o3)S2)cc1,-9.8%
19,CC(C)CC(NC(c1ccccc1)(c1ccccc1)c1ccccc1)C(=O)O (stereo not drawn),8.9%
20,Cc1ccc(-c2csc(NC(=O)c3ccc(S(=O)(=O)N4CCCCCC4)cc3)n2)cc1,-19%
21,O=c1ccc([N+](=O)[O-])ccc1Nc1ccccn1,58.1%
22,O=C1/C(=C/c2cccc([N+](=O)[O-])c2)SC(=S)N1C1CCS(=O)(=O)C1 (stereo not drawn),2.2%

row,Structure (SMILES),displacement
1,CC1CCC2(CC1)C(C#N)=C(SCC(N)=O)NC(=O)C2C#N (stereo not drawn),-7.2%
2,C=CCN1C(=O)/C(=C\c2ccc(OCc3ccc(Br)cc3)c(OC)c2)SC1=S,-11.3%
3,COc1cc(/C=C2\SC(N)=NC2=O)cc(OC)c1,-9.9%
4,CC(=O)NC1=NC(=O)/C(=C\c2ccc(Cl)c(Cl)c2)S1,-13.5%
5,CCOC(=O)C(C(=O)OCC)C(C(=O)OCC)(C(=O)OCC)C(C(=O)OCC)C(=O)OCC,2.1%
6,COc1ccc2nc(NS(=O)(=O)c3ccc(Cl)cc3)c(Nc3ccc4[nH]c(=O)[nH]c4c3)nc2c1,-2.9%
7,CCN1C(=O)N(CC)C2C1N(COC(C)=O)C(=O)N2COC(C)=O (stereo not drawn),1.5%
8,COc1ccc(NC(=O)CN(c2ccc(Cl)cc2)S(C)(=O)=O)c(OC)c1,10.7%
9,CNS(=O)(=O)c1ccc(N/C=C(\C=O)c2nc3cc(Cl)ccc3o2)cc1,12.6%
10,N#C/C(=C\c1ccc(Sc2ccccc2)o1)c1ccccc1,-14.9%
11,C=CCN1C(=O)/C(=C\c2ccc(OCc3ccccc3Cl)cc2)SC1=S,95.7%
12,O=C(NC(=S)Nc1ccc2oc3ccccc3c2c1)c1ccccc1,91.8%
13,CN1C(=O)NC(=O)/C(=C/c2ccc(-c3ccc(Cl)c(Cl)c3)o2)C1=O,-7.2%
14,O=C1/C(=C\c2ccc(-c3ccc([N+](=O)[O-])cc3Br)o2)Sc2ccccc21,-17.8%
15,O=C(Nc1ccc2nn(-c3ccc(Cl)cc3)nc2c1)c1ccccc1,-1.9%
16,O=C1S/C(=C/c2ccc(-c3ccc(F)cc3)o2)C(=O)N1c1ccccc1,12.2%
17,COC1C(C)=CC(=O)N1Cc1ccccc1 (stereo not drawn),4.4%
18,Cc1ccc(OCC(=O)O/N=C(\N)c2ccncc2)c(C)c1,2.5%
19,O=C(Nc1ccc2c(c1)OCCO2)c1ccc(Br)cc1,-0.2%
20,O=C1NC(=O)N(c2ccccc2)C(=O)/C1=C/c1ccc(N2CCCC2)cc1,-30.2%
21,Cc1ccc(C=Nc2ccc(F)cc2)o1,4.1%
22,CCc1cc(C)cc(OCCOc2ccc([N+](=O)[O-])cc2/C=C2/SC(=S)N(C)C2=O)c1,20.5%

row,Structure (SMILES),displacement
1,COc1ccc(NC(=S)NC(=O)c2cccs2)cc1,-9.3%
2,CCOc1cc(/C=C2\SC(=S)N(C)C2=O)ccc1O,-6.7%
3,Cc1cc(N2C(=O)NC(=O)/C(=C\c3ccc(N4CCCCC4)o3)C2=O)ccc1Br,55.5%
4,COc1ccc(N2C(=O)NC(=O)/C(=C/c3ccc(OCCOc4ccc(C)cc4)c(OC)c3)C2=O)cc1,12.8%
5,Cc1no[n+]([O-])c1COc1ccc(/C=C2\NC(=S)NC2=O)cc1,-73.2%
6,C=CCNC(=O)CN(c1ccc(OC)cc1OC)S(=O)(=O)c1ccc(C)cc1,8.5%
7,CC(C)C1=NN2C(=N)/C(=C/c3ccc(-c4cccc(C(=O)O)c4)o3)C(=O)N=C2S1,-26.4%
8,Cc1ccc(-c2nnc3s/c(=C\c4ccccc4Cl)c(=O)n23)cc1,30.3%
9,Cc1ccc(-c2nn(-c3ccccc3)cc2C=O)o1,-0.3%
10,O=c1oc2c(CN3CCOCC3)c(O)ccc2cc1-c1nc2ccccc2s1,118%
11,COc1ccc(CCC(=O)Nc2cc(Cl)cc(Cl)c2)cc1,0.3%
12,N#C/C(=C\c1ccc(I)o1)c1ccccc1,-34%
13,Cc1cc(C=C2C(=O)NC(=O)NC2=O)c(C)n1-c1ccc(F)cc1,4.7%
14,COc1ccc(-c2cc(-c3ccc(Br)cc3)nc(N)c2C#N)cc1,70.6%
15,COc1cccc(NC(=O)c2cc(Cl)ccc2Cl)c1,11.1%
16,COc1ccc(/C=C/C(=O)Nc2ccc(Br)cc2C(=O)c2cc(OC)c(OC)c(OC)c2)cc1OC,1.6%
17,CN(C)c1ccc(C=Nn2cnnc2)cc1,-7.2%
18,COC(=O)C1=C(C)N(C)C(=O)/C1=C\c1ccc2c(c1)OCO2,-0.7%
19,CCCCOC(=O)c1cccc(NC(=O)COc2ccc3c(C)cc(=O)oc3c2)c1,-41.8%
20,Cc1ccc(N2C(=O)NC(=O)/C(=C/c3cccc(Cl)c3)C2=O)cc1,-8.8%
